Assay results from PubChem BioAssay (NCI).
The panel holds about 83,000 compounds, 20% with a hit somewhere; the sample as a whole holds those more often.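 In brief: 96-well plates, 48 h treatment, single concentration, percent growth endpoint.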 Activity calls are given as the source filed them. Rule for the calls: active = growth percent below 10; inactive = the rest.

Assays:
Test in all cases: NCI-60 one-dose screen, 48 h (100 = growth as untreated, 0 = no growth, -100 = all killed)
Settings in all cases: 10 µM unless noted
HCT-15 colon = tested on: HCT-15 colon
HT29 colon = tested on: HT29 colon
SNB-75 CNS = tested on: SNB-75 CNS
U251 CNS = tested on: U251 CNS
PC-3 prostate = tested on: PC-3 prostate
SK-MEL-5 melanoma = tested on: SK-MEL-5 melanoma
LOX IMVI melanoma = tested on: LOX IMVI melanoma
SK-MEL-2 melanoma = tested on: SK-MEL-2 melanoma
EKVX NSCLC = tested on: EKVX NSCLC
SN12C renal = tested on: SN12C renal
UO-31 renal = tested on: UO-31 renal
TK-10 renal = tested on: TK-10 renal
ACHN renal = tested on: ACHN renal
CAKI-1 renal = tested on: CAKI-1 renal
A498 renal = tested on: A498 renal
CCRF-CEM leukemia = tested on: CCRF-CEM leukemia
MOLT-4 leukemia = tested on: MOLT-4 leukemia
SK-MEL-28 melanoma = tested on: SK-MEL-28 melanoma
UACC-62 melanoma = tested on: UACC-62 melanoma

Measured: growth

COc1cccc(-c2nn(-c3ccccc3)cc2-c2ccnc(NCCCO)c2)c1
active: HT29 colon 7.65% | SK-MEL-2 melanoma -0.25%
inactive: HCT-15 colon 26.3% | SNB-75 CNS 23.4% | U251 CNS 21% | PC-3 prostate 46.4% | SK-MEL-5 melanoma 29.8% | LOX IMVI melanoma 33.6% | EKVX NSCLC 67.6% | SN12C renal 34.3% | UO-31 renal 48.9% | TK-10 renal 63.1% | ACHN renal 55.6% | CAKI-1 renal 43% | A498 renal 15.1% | CCRF-CEM leukemia 11.8% | MOLT-4 leukemia 25.1%

CC(Cc1ccco1)C(=O)NC(N)=O (centres undefined)
inactive: HCT-15 colon 99.3% | HT29 colon 102% | SNB-75 CNS 91.8% | U251 CNS 108% | PC-3 prostate 98.4% | SK-MEL-5 melanoma 98.6% | LOX IMVI melanoma 97.4% | SK-MEL-28 melanoma 105% | SK-MEL-2 melanoma 106% | EKVX NSCLC 98% | SN12C renal 103% | UO-31 renal 91.6% | TK-10 renal 98.7% | ACHN renal 108% | CAKI-1 renal 92.1% | A498 renal 102% | CCRF-CEM leukemia 98.9% | MOLT-4 leukemia 98.8%

C/C(=N\Nc1cc(C)c2cc(C)ccc2n1)c1ccccn1
active: HCT-15 colon -16.5% | HT29 colon -99.3% | SNB-75 CNS 5.85% | SK-MEL-5 melanoma -98.9% | UACC-62 melanoma -54.4% | LOX IMVI melanoma -86.4% | SK-MEL-28 melanoma -93.3% | UO-31 renal -91% | TK-10 renal -22.2% | ACHN renal -100% | CAKI-1 renal -16.3% | CCRF-CEM leukemia -22% | MOLT-4 leukemia -17.2%
inactive: PC-3 prostate 15.2% | SN12C renal 14.8% | A498 renal 20.9%

O=c1[nH]ncc(Br)c1Br
inactive: HCT-15 colon 15.7% | SNB-75 CNS 79.8% | U251 CNS 30.9% | PC-3 prostate 65.7% | SK-MEL-5 melanoma 69.4% | UACC-62 melanoma 87.3% | SK-MEL-28 melanoma 14.7% | SK-MEL-2 melanoma 45.1% | EKVX NSCLC 78.8% | SN12C renal 63.6% | UO-31 renal 52% | TK-10 renal 65.8% | ACHN renal 87.3% | CAKI-1 renal 86.4% | A498 renal 108% | CCRF-CEM leukemia 27.6% | MOLT-4 leukemia 35.4%
active: HT29 colon -35.1%

O=[N+]([O-])c1ccc(/C=N\Nc2ccccc2)cc1
inactive: HCT-15 colon 65.5% | HT29 colon 96.8% | SNB-75 CNS 81.8% | PC-3 prostate 69% | SK-MEL-5 melanoma 98.1% | SK-MEL-28 melanoma 97.5% | SK-MEL-2 melanoma 49.5% | EKVX NSCLC 76.6% | SN12C renal 87.3% | UO-31 renal 65.5% | TK-10 renal 111% | ACHN renal 72.6% | CAKI-1 renal 72.8% | A498 renal 75.3% | MOLT-4 leukemia 89.7%
active: UACC-62 melanoma 3.85%

COc1cccc(-c2nn(-c3ccccc3)cc2-c2ccnc(NCCCNS(=O)(=O)c3ccccc3)c2)c1
active: MOLT-4 leukemia 8.92%
inactive: HCT-15 colon 26.5% | HT29 colon 19% | SNB-75 CNS 62.1% | U251 CNS 34% | PC-3 prostate 15.7% | SK-MEL-5 melanoma 11.3% | SK-MEL-2 melanoma 29.7% | EKVX NSCLC 46.5% | SN12C renal 38.7% | UO-31 renal 13.8% | TK-10 renal 46.9% | ACHN renal 28.1% | CAKI-1 renal 48.4% | CCRF-CEM leukemia 14.4%

CCCCCCCCNc1cccc2c1C(=O)c1ccccc1C2=O
inactive: HCT-15 colon 107% | HT29 colon 89.7% | SNB-75 CNS 98.3% | U251 CNS 110% | PC-3 prostate 104% | UACC-62 melanoma 96% | SK-MEL-28 melanoma 114% | SK-MEL-2 melanoma 108% | EKVX NSCLC 109% | SN12C renal 97.6% | UO-31 renal 92.2% | TK-10 renal 98.3% | ACHN renal 111% | CAKI-1 renal 98.3% | A498 renal 81.1% | CCRF-CEM leukemia 112% | MOLT-4 leukemia 90.5%

NCCn1cc(-c2nc(-c3c[nH]c4ncccc34)cs2)c2cc(F)ccc21
inactive: HCT-15 colon 58.9% | HT29 colon 67.2% | SNB-75 CNS 64.2% | U251 CNS 84.1% | SK-MEL-5 melanoma 80% | LOX IMVI melanoma 81.7% | SK-MEL-28 melanoma 101% | SK-MEL-2 melanoma 94.7% | EKVX NSCLC 48.6% | SN12C renal 79% | UO-31 renal 53.3% | TK-10 renal 142% | ACHN renal 76.4% | CCRF-CEM leukemia 49% | MOLT-4 leukemia 57%

O=c1c(CNc2ccc(S(=O)(=O)Nc3nccs3)cc2)coc2ccccc12
inactive: HCT-15 colon 99.9% | HT29 colon 101% | SNB-75 CNS 73.8% | U251 CNS 95.4% | PC-3 prostate 107% | SK-MEL-5 melanoma 98.3% | UACC-62 melanoma 97.9% | SK-MEL-28 melanoma 121% | SK-MEL-2 melanoma 98.1% | SN12C renal 99.1% | UO-31 renal 82.2% | TK-10 renal 103% | ACHN renal 94.2% | CAKI-1 renal 98.5%

CC(C)(C)c1cc(-n2c(-c3ccc(Cl)cc3)nc3cc(C(=O)Nc4ccc(Cl)cc4)ccc32)n[nH]1
inactive: HCT-15 colon 39.2% | HT29 colon 89.5% | SNB-75 CNS 60.7% | U251 CNS 53.2% | PC-3 prostate 33.7% | SK-MEL-5 melanoma 44.8% | UACC-62 melanoma 39% | SK-MEL-28 melanoma 79.7% | SK-MEL-2 melanoma 75.8% | SN12C renal 66.9% | UO-31 renal 28.5% | TK-10 renal 50.8% | ACHN renal 38.4% | CAKI-1 renal 32% | A498 renal 48% | CCRF-CEM leukemia 62.5% | MOLT-4 leukemia 45.7%

Clc1ccccc1-c1nc(Nc2nc3ccccc3s2)nc(C(Cl)(Cl)Cl)n1
active: ACHN renal 6.55%
inactive: HCT-15 colon 19.2% | HT29 colon 13.1% | SNB-75 CNS 58.2% | U251 CNS 20.5% | PC-3 prostate 40.8% | SK-MEL-5 melanoma 90.7% | UACC-62 melanoma 48.1% | SK-MEL-28 melanoma 51.3% | SK-MEL-2 melanoma 85.9% | EKVX NSCLC 54% | SN12C renal 82.6% | UO-31 renal 14.3% | TK-10 renal 84.1% | CAKI-1 renal 20.9% | A498 renal 58.3% | CCRF-CEM leukemia 92.5% | MOLT-4 leukemia 86.3%

C[C@H]1[C@H]2C3=CC[C@@H]4[C@@]5(C)C/C(=C/c6ccco6)C(=O)C(C)(C)[C@@H]5CC[C@@]4(C)[C@]3(C)CC[C@@]2(C(=O)N2CCOCC2)CC[C@@H]1C
active: MOLT-4 leukemia 6.22%
inactive: HCT-15 colon 40.2% | HT29 colon 28.9% | SNB-75 CNS 99.4% | U251 CNS 49.1% | PC-3 prostate 39.1% | UACC-62 melanoma 60.5% | SK-MEL-28 melanoma 69.7% | SK-MEL-2 melanoma 106% | EKVX NSCLC 88.4% | SN12C renal 73.8% | UO-31 renal 49% | TK-10 renal 99.6% | ACHN renal 53.7% | CAKI-1 renal 42.5% | CCRF-CEM leukemia 14.2%

COC(=O)CCCCCn1c2ccccc2c2c3c(c4c5ccccc5[nH]c4c21)C(=O)N(O)C3=O
inactive: HCT-15 colon 44.1% | HT29 colon 24% | SNB-75 CNS 92% | U251 CNS 10.2% | PC-3 prostate 34.3% | SK-MEL-5 melanoma 33.1% | SK-MEL-2 melanoma 77.3% | EKVX NSCLC 75.3% | SN12C renal 37.8% | UO-31 renal 11.8% | TK-10 renal 74.4% | A498 renal 62% | CCRF-CEM leukemia 11.4%
active: LOX IMVI melanoma -65% | ACHN renal -18.5% | CAKI-1 renal -16.8% | MOLT-4 leukemia -15.6%

N#C/C(=C\c1ccc(-c2ccc(F)cc2)o1)c1nc(-c2ccco2)cs1
inactive: HCT-15 colon 84.5% | HT29 colon 98.7% | SNB-75 CNS 88.9% | U251 CNS 97.3% | PC-3 prostate 93.3% | SK-MEL-5 melanoma 92.8% | UACC-62 melanoma 87.1% | SK-MEL-28 melanoma 114% | SK-MEL-2 melanoma 108% | EKVX NSCLC 40.2% | SN12C renal 101% | UO-31 renal 69.8% | TK-10 renal 64.2% | ACHN renal 98.1% | CAKI-1 renal 92% | A498 renal 107% | CCRF-CEM leukemia 84.2% | MOLT-4 leukemia 91.6%

C[Si](C)(C)Cc1ccccc1
active: CCRF-CEM leukemia -49.7%
inactive: HCT-15 colon 110% | HT29 colon 114% | SNB-75 CNS 87.8% | U251 CNS 114% | PC-3 prostate 105% | SK-MEL-5 melanoma 108% | LOX IMVI melanoma 102% | SK-MEL-28 melanoma 128% | SK-MEL-2 melanoma 163% | EKVX NSCLC 110% | SN12C renal 108% | UO-31 renal 95.9% | TK-10 renal 122% | ACHN renal 106% | CAKI-1 renal 98.5% | A498 renal 164% | MOLT-4 leukemia 118%

C=C(C)[C@@H]1CC[C@]2(CN)CC[C@]3(C)[C@H](CC[C@@H]4[C@@]5(C)CCC(=O)NC(C)(C)[C@@H]5CC[C@]43C)[C@@H]12
inactive: HCT-15 colon 38.7% | HT29 colon 11.5% | SNB-75 CNS 85.5% | U251 CNS 53.4% | PC-3 prostate 37.4% | SK-MEL-5 melanoma 61.6% | UACC-62 melanoma 82.5% | SK-MEL-28 melanoma 89.2% | SK-MEL-2 melanoma 98.8% | EKVX NSCLC 87.3% | SN12C renal 65.6% | UO-31 renal 58.9% | TK-10 renal 114% | ACHN renal 69.1% | CAKI-1 renal 59.9% | A498 renal 96.2% | CCRF-CEM leukemia 20.9% | MOLT-4 leukemia 21.5%

O=S(=O)(NCCNc1cc(-c2cn(-c3ccccc3)nc2-c2cccc(O)c2)ccn1)c1cccc(F)c1
inactive: SNB-75 CNS 48.1% | U251 CNS 32.3% | PC-3 prostate 25.4% | LOX IMVI melanoma 36.5% | SK-MEL-2 melanoma 53.1% | EKVX NSCLC 46.6% | SN12C renal 50.4% | UO-31 renal 23.5% | TK-10 renal 56% | ACHN renal 36.3% | CAKI-1 renal 44.3% | A498 renal 57.4% | CCRF-CEM leukemia 18.7% | MOLT-4 leukemia 18.5%
active: HCT-15 colon 5.71% | HT29 colon 7.47%

COc1cc(-c2cc(-c3nc4ccc(F)cc4[nH]3)[nH]n2)cc(OC)c1OC
active: PC-3 prostate -18.1% | SK-MEL-5 melanoma -50.2% | UACC-62 melanoma -25.4% | SK-MEL-28 melanoma 7.54% | A498 renal 8.73%
inactive: HCT-15 colon 24.1% | HT29 colon 69.3% | SNB-75 CNS 15.2% | U251 CNS 46.2% | SK-MEL-2 melanoma 17.5% | SN12C renal 33.8% | UO-31 renal 26.1% | TK-10 renal 63.7% | ACHN renal 19.6% | CAKI-1 renal 28.4%
